Records with an inconclusive call do not appear. Entries that show only a call come without a potency. Activity calls are given as the source filed them. Calls follow the shape of the dose curve; as a rule, active = well fitted inhibition curve with a large enough effect; inconclusive = small, poorly fitted or top-dose-only effect; inactive = flat fitted curve, though single readings scatter.
Target: Calcium and integrin-binding protein 1 (Homo sapiens) (UniProt Q99828)
Experiment: Primary qHTS for Identification of Calcium Integrin Binding Protein 1 (CIB1) Competitor (AID 1508620)
Summary of the method: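 Fluorescence polarization competition: CIB1-GST (1 uM final) preincubated with compound 15 min at room temperature, then FITC-labeled alphaIIb peptide (100 nM final) added for another 15 min. Polarization read at Ex 480/Em 540.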
Potency is read from the fitted curve at half-maximal effect.

Sequence of Calcium and integrin-binding protein 1 (Homo sapiens) (Q99828 whole entry, looked up): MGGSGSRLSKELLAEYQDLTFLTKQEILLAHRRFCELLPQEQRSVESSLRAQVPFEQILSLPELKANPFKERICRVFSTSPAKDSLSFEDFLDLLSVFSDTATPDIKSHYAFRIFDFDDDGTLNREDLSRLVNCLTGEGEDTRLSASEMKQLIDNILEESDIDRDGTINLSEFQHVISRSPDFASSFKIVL

| SMILES | Potency |
| --- | --- |
| Cc1ccc(N2CCN(S(=O)(=O)c3ccc4c(c3)CC(=O)N4)CC2)cc1 | inactive |
| O=S(=O)(Nc1nc(-c2ccccc2C(F)(F)F)nc2ccccc12)c1ccc(-c2cccnc2)cc1 | inactive |
| CC(=O)Nc1sc2c(c1-c1nc3ccccc3s1)CCS(=O)(=O)C2 | inactive |
| O=C(c1ccccc1O)N(Cc1ccco1)Cc1cccs1 | inactive |
| N#Cc1c(-c2ccc(F)c(Br)c2)no[n+]1[O-] | inactive |
| O=S(=O)(Nc1cccc2cccnc12)c1ccccc1O | inactive |
| FC(F)(F)c1ccccc1-c1nc(NCC23CC4CC(CC(C4)C2)C3)c2ccccc2n1 | inactive |
| Cc1ccc(OCCn2c(CCNC(=O)c3ccc([N+](=O)[O-])cc3)nc3ccccc32)cc1 | inactive |
| CNc1oc(-c2cccc3c2OC(F)(F)O3)nc1C#N | inactive |
| Cc1cc(C)nc(NC(=S)N2CCN(c3ccc(F)cc3F)CC2)c1 | inactive |
| CC(C)c1cccc(-n2cnc3cc(C(=O)N4CCCCC4)ccc32)c1 | inactive |
| Oc1ccc(COc2cccc3ccccc23)c2cccnc12 | inactive |
| Cc1ccc(-c2csc(N3CCC(C(N)=O)CC3)n2)cc1 | inactive |
| O=C(O)c1ccc(-n2cccc2/C=C2\SC(=O)N(Cc3ccccc3Cl)C2=O)cc1 | inactive |
| O=S(=O)(c1ccc(C(F)(F)F)cc1)N1CCN(S(=O)(=O)c2ccc3c(c2)OCCO3)CC1 | inactive |
| CCOC(=O)c1cccc(-n2cnc(/C=C3\NC(=O)N(CC(=O)OC(C)(C)C)C3=O)c2)c1 | inactive |
| O=S(=O)(NCc1ccccc1F)c1ccc(O)c2ncccc12 | inactive |
| CCOc1ccccc1-c1nnc2n1N=C(c1ccc(OC)cc1)CS2 | inactive |
| COc1cc(O)c(C(CC(=O)N2CCCC2)c2ccc3c(c2)OCO3)c(OC)c1 (stereo not given) | inactive |
| COc1cccc(NC(=S)N2CCN(c3ncc(C(F)(F)F)cc3Cl)CC2)n1 | inactive |
| N#Cc1nc(Nc2cccc(C(F)(F)F)c2)nc(NC2CCCC2)n1 | inactive |
| O=S(=O)(NCCCCNS(=O)(=O)c1c(F)cccc1F)c1ccc2c(c1)OCCO2 | inactive |
| CC(=O)Nc1sc2c(c1-c1nc3ccccc3o1)CCN(C(C)C)C2 | 50.1 µM (active) |
| Cc1ccc(CNc2ncnc3ccc(-c4ccoc4)cc23)o1 | inactive |
| c1nc(NCCCN2CCOCC2)c2cc(-c3ccc4c(c3)OCO4)ccc2n1 | inactive |
| O=C1CCCC2=C1C(c1cccc(F)c1)N=C(Nc1nc3ccccc3o1)N2 (stereo not given) | inactive |
| Cc1ccc(NC(=O)Nc2nnc(-c3ccncc3)s2)cc1C | inactive |

| SMILES | Potency |
| --- | --- |
| O=C(CN1C(=O)N/C(=C\c2cccn2-c2cccc(C(=O)O)c2)C1=O)Nc1cccc(F)c1 | inactive |
| N#Cc1ccc(-c2ccc(CNc3ccc(N4CCOCC4)cc3)cn2)cc1 | inactive |
| O=C1c2ccccc2C(=O)N1c1cccc(O)c1 | inactive |
| CC(C)N1CCc2c(-c3nc4ccccc4s3)csc2C1 | inactive |
| O=C(Nc1ccc(Cl)c([N+](=O)[O-])c1)Nc1cccc(-c2ccncc2)n1 | inactive |
| Cc1ccc2nc3sc(C(=O)NCCc4cccnc4)cc3cc2c1 | inactive |
| O=C1CC(c2ccccc2)CC2=C1C1(CCCCC1)N=C(Nc1nc3ccccc3o1)N2 (stereo not given) | inactive |
| O=C1CCCC2=C1C(c1ccc(Cl)cc1)N=C(Nc1nc3ccccc3o1)N2 (stereo not given) | inactive |
| CC1(C)CC2CC(C)(CN2S(=O)(=O)c2ccc(C(=O)Nc3ccc(Cl)cc3)cc2)C1 (stereo not given) | inactive |
| O=[S+]([O-])(c1ccc2c(c1)OCCO2)N1CCN([S+](=O)([O-])c2c(O)cc(F)cc2F)CC1 | inactive |
| c1cncc(-c2ccc3ncnc(NCc4ccc5c(c4)OCO5)c3c2)c1 | inactive |
| CCOc1ccccc1-c1nnc2n1N=C(c1c(OC)cccc1OC)CS2 | inactive |
| Cc1noc(C)c1-c1ccc2ncnc(NCc3ccc(Br)cc3)c2c1 | inactive |
| Cc1ccc(/C=C/C(=O)Nc2cccc([S+](=O)([O-])Nc3ccccc3F)c2)cc1 | inactive |
| Cc1cccc(CNc2ccnc(-c3ccc(F)cc3F)n2)c1 | inactive |
| O=C(c1cccs1)c1nonc1C(=O)c1cccs1 | inactive |
| O=C1CCCC2=C1C(c1[nH]ncc1Cl)N=C(Nc1ccccc1)N2 (stereo not given) | inactive |
| CCOC(=O)c1nc(NCc2ccccc2)sc1C | inactive |
| CN(Cc1ccc(-c2ccccc2)cc1)c1nc(-c2ccccc2C(F)(F)F)nc2ccccc12 | inactive |
| O=S1(=O)N=C(Sc2cccc3cccnc23)c2ccccc21 | inactive |
| COc1ccc(C2=Nn3c(nnc3-c3ccc(OC)cc3OC)SC2)cc1 | inactive |
| COc1ccc(CCNC(=O)Cn2nc(-c3ccc(C)cc3)ccc2=O)cc1OC | inactive |
| CC(=O)Nc1sc2c(c1C(=O)c1ccccc1)CCN(C(C)C)C2 | inactive |
| O=S(=O)(c1ccc(Br)cc1)N1CCN(S(=O)(=O)c2ccc3c(c2)OCCO3)CC1 | inactive |
| O=c1c2ccccc2nc2sc(NCc3ccc(Cc4ccccc4)cc3)nn12 | inactive |
| CC(=O)Nc1sc2c(c1-c1ccc(C(N)=O)cc1)CCNC2 | inactive |
| CC(=O)Nc1cc2c(s1)CNCC2 | inactive |

| SMILES | Potency |
| --- | --- |
| [O-][n+]1onc(-c2ccccc2)c1CO | inactive |
| CCc1nn2c(=O)cc(N3C(C)CNCC3C)nc2s1 (stereo not given) | inactive |
| N/C(=N\c1nnc(-c2ccncc2)s1)Nc1ccc(Cl)c(Cl)c1 | inactive |
| Cc1ccc(C)c(OC2=NS(=O)(=O)c3ccccc32)c1 | inactive |
| CCOC(=O)c1c(-c2ccccc2)no[n+]1[O-] | inactive |
| CN(Cc1ccccc1)C(=O)C1CCN(Cc2cccc3ccccc23)CC1 | inactive |
| COc1ccc(CN(Cc2ccccc2)S(=O)(=O)c2ccccc2)cc1COc1ccc(NC(C)=O)cc1 | inactive |
| CCOC(=O)c1cccc(-n2cccc2/C=C2\NC(=O)N(CC(=O)O)C2=O)c1 | inactive |
| COc1ccc(C2c3c(n(Cc4ccccc4)cnc3=N)Oc3ccc4ccccc4c32)cc1OC (stereo not given) | inactive |
| COc1cccc(C2c3c(ncn(-c4ccc(-c5ccccc5)cc4)c3=N)Oc3ccc4ccccc4c32)c1 (stereo not given) | inactive |
| c1nc(NCC2CC2)c2cc(-c3ccc4c(c3)OCO4)ccc2n1 | inactive |
| Cc1ccc(C[C@@H](NS(=O)(=O)c2ccc(C(=O)O)cc2)C(=O)O)cc1 | inactive |
| CC(C)(C)OC(=O)N1CCN(c2ccc(NCc3ncc(-c4ccc(C#N)cc4)s3)cc2)CC1 | inactive |
| N#Cc1nc(Nc2cc(F)cc(F)c2)nc(NC2CCCC2)n1 | inactive |
| CC(=O)N1CCN(C(=S)Nc2cc(C)ccn2)CC1 | inactive |
| N#Cc1c(-c2ccc(Cl)c([N+](=O)[O-])c2)no[n+]1[O-] | inactive |
| COc1ccc(C2=Nn3c(nnc3-c3cccc(OC)c3OC)SC2)c(OC)c1 | inactive |
| COc1ccc(C2Nc3ccccc3C(=O)N2Cc2ccc3c(c2)OCO3)cc1COc1c(C)cc(NC(C)=O)cc1C (stereo not given) | inactive |
| CCOC(=O)c1[nH]c2c(c1C)CCC(c1ccco1)C2 (stereo not given) | inactive |
| Cc1ccccc1C(=O)N1CCc2cc(-c3nc(NC(=O)Cc4ccc5ccccc5c4)sc3C)ccc21 | inactive |
| O=C(NC1CCCc2c1cnn2-c1ccc(F)cc1F)c1ccccc1 (stereo not given) | inactive |
| Cc1cc(C)n2ncc(C(=O)NC(C)C)c2n1 | inactive |
| COc1cccc(-c2ccc(=O)n(CC(=O)NCCc3ccccc3)n2)c1 | inactive |
| Cc1ccc(OCCn2c(CCNC(=O)/C=C/c3ccccc3Br)nc3ccccc32)cc1 | inactive |
| CN1CCN(c2nnc(NC(=O)Nc3ccc(Cl)c(Cl)c3)s2)CC1 | inactive |
| Cc1ccc(OCCn2c(CCNC(=O)Cc3cccc4ccccc34)nc3ccccc32)cc1 | inactive |

Reference: PubChem BioAssay (NCATS)
